In PubChem BioAssay (NCATS):
Unmarked numbers belong to inactive results. Records with an inconclusive call do not appear. The source made the active and inactive calls. Unless noted, the call rests on the fitted dose curve; in most records, active means well fitted curve in the direction sought with a large enough effect; inconclusive means small, poorly fitted or top-dose-only effect, or another doubt; inactive means no such curve, though single readings can be large; an effect the other way counts as inactive or inconclusive.

How the values were obtained:
[1] = target: Lysosomal acid glucosylceramidase (Homo sapiens) (UniProt P04062); test: Glucocerebrosidase-p2 (AID 348; in the data active means potency below about 10 µM; further: potency means the concentration at half of the fitted maximal effect); conditions: purified GBA, blue fluorogenic substrate, 40 min
Method in brief: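 Compounds titrated from 0.6 nM upwards against 0.2 nM enzyme in pH 5.9 citric acid/KH2PO4, taurocholate, tween-20; blue fluorogenic substrate 80 uM, 40 min room temperature, stopped and read Ex 365/Em 440 for AC50.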

[2] = NFAT Signaling Pathway (AID 444; active means well fitted curve in either direction with a large enough effect, not every such curve was filed as active;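 further: carbachol stimulus at about its EC50 of 1 µM final; on the % scale 0 is the no-effect control and ±100 the full control effect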); conditions: Jurkat NFAT-bla M1, carbachol, beta-lactamase ratio, 5 h; at 7.69 µM (top of the series) unless noted
Method in brief: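 Jurkat cells carrying an NFAT-driven β-lactamase reporter and co-transfected muscarinic M1 receptor were treated with compound plus carbachol (1 uM final, an EC50 level) for 5 h at 37 °C. CCF4 loading followed for 1 h at RT; 460/530 nm ratio gave %activity.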

[3] = target: Glucocorticoid receptor (Homo sapiens) (UniProt P04150); test: GR-GFP Redistribution (AID 450;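 active means compounds whose dose series gives a full or clear partial fitted curve of increased nuclear translocation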; further: potency means the concentration at half of the fitted maximal effect); conditions: U2OS GR-GFP nuclear translocation, laser cytometry, 2 h
[4] = target: Glucocorticoid receptor (Homo sapiens) (UniProt P04150); test: GR-EFC Redistribution (AID 451; calls by dose curve; further: potency means the concentration at half of the fitted maximal effect); conditions: CHO-K1 GR-EFC translocation, beta-gal luminescence, 2 h
Method in brief: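 CHO-K1 cells stably expressing nuclear-localized β-gal enzyme acceptor and GR fused C-terminally to the enzyme donor fragment; ligand-driven nuclear translocation restores β-gal by complementation. Compounds titrated up to 46 uM final, 2 h at 37 °C; luminescence read.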

[5] = target: 3',5'-cyclic-AMP phosphodiesterase 4B (Homo sapiens) (UniProt Q07343); test: qHTS Assay for Inhibitors of PDE-IV (AID 607; active means well fitted activation curve with a large enough effect in the main read-out, with a control signal flat, not every such curve was filed as active; further: % of control where 0% means no effect); conditions: HEK293 ACTOne CNG channel cells, membrane potential fluorescence; series mostly up to 22.9 µM
Method in brief: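 ACTOne HEK293 cells carry a modified cAMP-gated CNG channel and express endogenous PDE4; plated 1000 cells/well, compounds up to 22.9 uM final. Membrane-potential dye fluorescence (ex 535/em 590) was read; parental cells received 10 uM forskolin + 100 uM RO 20-1724.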

[6] = qHTS Assay for Identification of Small Molecule Agonists for Hypoxia Response Element Signaling Pathway (AID 914; active means well fitted activation curve with a large enough effect in the signal ratio, with a control signal flat, not every such curve was filed as active; the % refers to the signal ratio; further: potency means the concentration at half of the fitted maximal effect); conditions: ME-180 HRE-bla reporter, beta-lactamase ratio, CoCl2, 17 h; activation: stronger effect = higher value
Method in brief: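 ME-180 cells carrying an HRE-driven beta-lactamase reporter were treated with compounds in a titration series plus an EC50 level of CoCl2 for 17 h at 37 degrees Celsius; CCF4 readout as the 460nm/530nm ratio gave AC50 values.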

[7] = target: Dual specificity protein kinase CLK4 (Homo sapiens) (UniProt Q9HAZ1); test: qHTS Assay for Inhibitors of CDC-like Kinase 4 (Kinase-Glo Assay) (AID 1770); conditions: recombinant Clk4, Kinase-Glo ATP depletion luminescence; series mostly up to 66.7 µM; further: nearly all actives have a fitted effect of over 65% in size; further: potency means the concentration at half of the fitted maximal effect
Method in brief: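 Luminescent ATP-depletion read-out (Kinase-Glo) after 4.5 h room-temperature reaction of Clk4 (25 nM final) with RS peptide (100 uM) and ATP (1 uM), pH 7.5 Tris buffer with MgCl2 and DTT.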

[8] = target: Dual specificity protein kinase CLK4 (Homo sapiens) (UniProt Q9HAZ1); test: qHTS Assay for Inhibitors of CDC-like Kinase 4 (ADP-Glo Assay) (AID 1771); conditions: recombinant CLK4, ADP-Glo luminescence; series mostly up to 80 µM; further: nearly all actives have a fitted effect of over 70% in size; further: potency means the concentration at half of the fitted maximal effect
Method in brief: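 Clk4 (25 nM) was incubated 1 hr at room temperature with 100 uM RS repeat peptide and 1 uM ATP in buffer with 2 mM MgCl2, 0.5 mM EGTA, 2.5 mM DTT. ADP formed was quantified by ADP-Glo luminescence.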

[9] = target: Dual specificity protein kinase CLK4 (Homo sapiens) (UniProt Q9HAZ1); test: qHTS Assay for Inhibitors of CDC-like Kinase 4 (ADP-FP Assay) (AID 1795); conditions: Transcreener ADP fluorescence polarization; series mostly up to 50 µM; further: nearly all actives have a fitted effect of over 60% in size; further: potency means the concentration at half of the fitted maximal effect
Method in brief: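 Kinase activity was measured as ADP production using Transcreener orange tracer (4 nM) and ADP antibody (1 ug/mL) fluorescence polarization, with ADP calculated from a calibration curve. The 1 h reaction contained 6.25 nM Clk4, 1 uM ATP and 100 uM RS peptide at pH 7.5 with Mg2+.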

[10] = target: Ubiquitin carboxyl-terminal hydrolase 1 (Homo sapiens) (UniProt O94782); test: Inhibitors of USP1/UAF1: Pilot qHTS (AID 504865); conditions: purified USP1/UAF1, Ub-rhodamine cleavage fluorescence; series mostly up to 54.9 µM;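 further: rhodamine fluorescence freed from ubiquitin-rhodamine substrate followed over time; top concentration of the series differs between compounds; on the % scale 0 is the no-effect control and ±100 the full control effect; nearly all actives have a fitted effect of over 35% in size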
Method in brief: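 Deubiquitinase activity followed as kinetic rhodamine fluorescence release from 150 nM Ub-Rho. 1 nM USP1/UAF1 with compound, after 15 min room-temperature preincubation, in HEPES pH 7.8 buffer containing TCEP, EDTA, BSA and Tween-20.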

[11] = Primary qHTS for small molecule stabilizers of the endoplasmic reticulum resident proteome: Secreted ER Calcium Modulated Protein (SERCaMP) assay (AID 1508630); conditions: SH-SY5Y GLuc-SERCaMP (Gaussia luciferase released on ER calcium loss) secretion, thapsigargin, luminescence; series mostly up to 38.4 µM; further: on the % scale 0 is the no-effect control and ±100 the full control effect
Method in brief: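 GLuc-SERCaMP-expressing SH-SY5Y cells, pretreated 16 h with compound, are challenged with thapsigargin to empty ER calcium stores; after 4 h, coelenterazine is added directly to the medium and luminescence is imaged.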

[12] = target: Cytochrome P450 1A2 (Homo sapiens) (UniProt P05177); test: p450-cyp1a2 (AID 410; calls by dose curve; further: potency means the concentration at half of the fitted maximal effect); conditions: recombinant CYP1A2, luciferin-ME demethylation, luminescence; series mostly up to 57 µM
Method in brief: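 Human CYP1A2 (20nM) demethylated Luciferin-ME at its Km (100uM) in 100mM KPO4. After 10 min compound preincubation, NADPH regeneration ran the reaction 60 min at room temperature. Luciferin was read by luminescence, normalized to 57 uM furafylline.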

[13] = target: Mitogen-activated protein kinase 10 (Mus musculus) (UniProt Q61831); test: JNK3 AlphaScreen Assay (AID 530; active means well fitted curve in either direction with a large enough effect, not every such curve was filed as active;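 further: kinase came from lysate of stimulated human HepG2 cells; signal reports phosphorylation of biotinylated GST-cJun 1-79 at Ser73 with 10 µM ATP; on the % scale 0 is the no-effect control and ±100 the full control effect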); conditions: JNK3 lysate, c-Jun phosphorylation; series mostly up to 57.1 µM
Method in brief: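 JNK3 came from HepG2 lysates pre-activated with IL-1beta and TNF-alpha and phosphorylated biotinylated GST-cJun (1-79) at 10 uM ATP, pH 7.6, room temperature. Compounds were titrated. AlphaScreen signal used anti-phospho-cJun (Ser73) antibody.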

[14] = Stat Signaling Pathway (AID 446; active means well fitted curve in either direction with a large enough effect, not every such curve was filed as active;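 further: ME-180 cervical cancer cells given 40 pM IL-6 alongside compound; SIE-controlled beta-lactamase reporter measured as 460/530 nm FRET emission ratio; on the % scale 0 is the no-effect control and ±100 the full control effect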); conditions: ME-180 SIE beta-lactamase reporter, IL-6 stimulated, 5 h; at 7.69 µM (top of the series) unless noted
Method in brief: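 ME-180 SIE-bla cells; overnight plating; cpd + IL-6 40 pM, 5 h, 37 C; LiveBLAzer 2.5 h RT; 460/530 nm emission ratio. Normalized to 300 pM IL-6 and 125 nM JAK inhibitor controls.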

[15] = target: Cytochrome P450 2C9 (Homo sapiens) (UniProt P11712); test: qHTS Assay for Inhibitors and Substrates of Cytochrome P450 2C9 (AID 883); conditions: recombinant CYP2C9, luciferin-H luminescence, 60 min; series mostly up to 57.1 µM; further: potency means the concentration at half of the fitted maximal effect; nearly all actives have a fitted effect of over 60% in size
Method in brief: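 A luminogenic readout tracked human CYP2C9 (10nM) converting deoxyluciferin (100uM, at KM) in 25mM KPO4 during 60 min at 37C with regenerated NADPH. Values normalized to 57uM sulphaphenazole as complete inhibition.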

[16] = target: Cytochrome P450 3A4 (Homo sapiens) (UniProt P08684); test: qHTS Assay for Inhibitors and Substrates of Cytochrome P450 3A4 (AID 884); conditions: recombinant CYP3A4, Luciferin-PPXE luminescence; series mostly up to 57.1 µM; further: potency means the concentration at half of the fitted maximal effect; nearly all actives have a fitted effect of over 50% in size
Method in brief: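 20 nM human CYP3A4 with 25 uM Luciferin-PPXE (at KM) in 200 mM KPO4, preincubated 10 min with compound; NADPH regeneration started a 60 min RT reaction. Luciferin detected by luminescence, normalized to 57 uM ketoconazole as full inhibition.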

[17] = target: Cytochrome P450 3A4 (Homo sapiens) (UniProt P08684); test: qHTS Assay for Activators of Cytochrome P450 3A4 (AID 885); conditions: recombinant CYP3A4, Luciferin-PPXE luminescence, 60 min; series mostly up to 57.1 µM; further: nearly all actives have a fitted effect of over 65% in size
Method in brief: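 20nM CYP3A4 + 25uM Luciferin-PPXE (=KM), 200mM KPO4; cpd 10 min RT; NADPH regen, 60 min RT; stop w/ detection buffer, 20 min; luminescence. Normalized to 57 uM ketoconazole.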

[18] = target: Cytochrome P450 2C19 (Homo sapiens) (UniProt P33261); test: qHTS Assay for Inhibitors and Substrates of Cytochrome P450 2C19 (AID 899); conditions: recombinant CYP2C19, luciferin-H EGE luminescence; series mostly up to 57.1 µM; further: potency means the concentration at half of the fitted maximal effect; nearly all actives have a fitted effect of over 60% in size
Method in brief: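 NADPH-dependent conversion of Luciferin-H EGE (10uM, at KM) by 5nM enzyme in 50mM KPO4, 60 min at 37C following 10 min compound preincubation. Stopped with luciferin detection buffer; luminescence read after 20 min.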

Chain of Lysosomal acid glucosylceramidase (Homo sapiens) (P04062 whole entry, looked up): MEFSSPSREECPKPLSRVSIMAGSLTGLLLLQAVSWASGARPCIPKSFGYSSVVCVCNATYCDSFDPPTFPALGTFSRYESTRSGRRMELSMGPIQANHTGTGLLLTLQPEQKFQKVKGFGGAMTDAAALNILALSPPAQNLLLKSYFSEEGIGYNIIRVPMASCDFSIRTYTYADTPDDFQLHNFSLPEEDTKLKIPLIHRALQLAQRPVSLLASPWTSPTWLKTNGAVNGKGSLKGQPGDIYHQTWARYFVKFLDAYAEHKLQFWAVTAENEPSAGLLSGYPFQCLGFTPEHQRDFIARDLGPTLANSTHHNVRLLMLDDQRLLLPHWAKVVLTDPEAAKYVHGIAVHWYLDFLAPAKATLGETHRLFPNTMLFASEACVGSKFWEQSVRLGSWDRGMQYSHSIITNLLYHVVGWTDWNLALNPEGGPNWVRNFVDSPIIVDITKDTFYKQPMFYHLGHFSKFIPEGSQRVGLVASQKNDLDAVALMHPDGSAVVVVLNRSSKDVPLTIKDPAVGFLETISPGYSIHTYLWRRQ
Chain of Cytochrome P450 1A2 (Homo sapiens) (P05177 whole entry, looked up): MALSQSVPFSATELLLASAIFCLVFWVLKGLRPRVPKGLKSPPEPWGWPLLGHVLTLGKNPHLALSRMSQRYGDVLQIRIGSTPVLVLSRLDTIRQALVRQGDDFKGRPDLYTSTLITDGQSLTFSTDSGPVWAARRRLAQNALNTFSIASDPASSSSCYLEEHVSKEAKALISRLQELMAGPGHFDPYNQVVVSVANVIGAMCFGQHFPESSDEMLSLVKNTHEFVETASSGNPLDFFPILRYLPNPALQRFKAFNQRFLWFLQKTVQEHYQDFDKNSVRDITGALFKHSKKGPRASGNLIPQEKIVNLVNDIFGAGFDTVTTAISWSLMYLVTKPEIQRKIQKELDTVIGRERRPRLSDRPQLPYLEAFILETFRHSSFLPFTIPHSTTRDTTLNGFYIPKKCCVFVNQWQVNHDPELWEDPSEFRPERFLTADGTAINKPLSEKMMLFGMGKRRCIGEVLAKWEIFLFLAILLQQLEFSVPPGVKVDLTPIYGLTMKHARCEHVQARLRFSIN
Chain of Cytochrome P450 3A4 (Homo sapiens) (P08684 whole entry, looked up): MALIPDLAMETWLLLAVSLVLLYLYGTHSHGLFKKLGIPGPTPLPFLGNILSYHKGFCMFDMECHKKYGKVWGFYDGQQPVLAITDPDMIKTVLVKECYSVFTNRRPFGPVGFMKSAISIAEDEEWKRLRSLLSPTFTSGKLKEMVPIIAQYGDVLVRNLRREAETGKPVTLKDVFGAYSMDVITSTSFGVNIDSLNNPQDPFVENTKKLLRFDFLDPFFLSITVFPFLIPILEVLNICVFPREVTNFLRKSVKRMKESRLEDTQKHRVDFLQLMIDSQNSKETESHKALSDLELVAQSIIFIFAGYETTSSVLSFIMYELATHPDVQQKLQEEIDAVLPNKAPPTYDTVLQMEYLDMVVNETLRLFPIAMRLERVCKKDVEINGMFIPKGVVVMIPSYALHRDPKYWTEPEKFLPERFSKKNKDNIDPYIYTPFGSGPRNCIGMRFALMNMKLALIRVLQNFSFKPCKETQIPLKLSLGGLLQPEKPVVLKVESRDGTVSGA
Chain of 3',5'-cyclic-AMP phosphodiesterase 4B (Homo sapiens) (Q07343 whole entry, looked up): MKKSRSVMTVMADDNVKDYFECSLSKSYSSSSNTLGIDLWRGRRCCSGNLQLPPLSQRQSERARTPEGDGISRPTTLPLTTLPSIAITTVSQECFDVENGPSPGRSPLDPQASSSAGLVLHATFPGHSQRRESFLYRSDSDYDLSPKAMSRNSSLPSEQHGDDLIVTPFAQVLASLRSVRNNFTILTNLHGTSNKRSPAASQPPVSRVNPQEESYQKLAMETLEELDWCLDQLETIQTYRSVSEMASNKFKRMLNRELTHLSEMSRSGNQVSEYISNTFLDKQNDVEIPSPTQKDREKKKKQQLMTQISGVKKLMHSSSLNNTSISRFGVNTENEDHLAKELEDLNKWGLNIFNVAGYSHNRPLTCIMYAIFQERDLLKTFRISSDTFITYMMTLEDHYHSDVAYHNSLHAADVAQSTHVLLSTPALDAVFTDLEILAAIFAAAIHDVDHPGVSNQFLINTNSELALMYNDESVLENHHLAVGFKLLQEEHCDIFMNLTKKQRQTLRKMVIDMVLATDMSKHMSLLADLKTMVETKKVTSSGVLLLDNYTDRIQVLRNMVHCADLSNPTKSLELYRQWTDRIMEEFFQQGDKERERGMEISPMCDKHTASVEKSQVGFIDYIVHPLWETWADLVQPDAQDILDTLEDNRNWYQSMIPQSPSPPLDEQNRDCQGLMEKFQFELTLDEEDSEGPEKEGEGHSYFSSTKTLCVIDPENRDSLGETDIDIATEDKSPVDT
Chain of Glucocorticoid receptor (Homo sapiens) (P04150 whole entry, looked up, the tested form may be a part): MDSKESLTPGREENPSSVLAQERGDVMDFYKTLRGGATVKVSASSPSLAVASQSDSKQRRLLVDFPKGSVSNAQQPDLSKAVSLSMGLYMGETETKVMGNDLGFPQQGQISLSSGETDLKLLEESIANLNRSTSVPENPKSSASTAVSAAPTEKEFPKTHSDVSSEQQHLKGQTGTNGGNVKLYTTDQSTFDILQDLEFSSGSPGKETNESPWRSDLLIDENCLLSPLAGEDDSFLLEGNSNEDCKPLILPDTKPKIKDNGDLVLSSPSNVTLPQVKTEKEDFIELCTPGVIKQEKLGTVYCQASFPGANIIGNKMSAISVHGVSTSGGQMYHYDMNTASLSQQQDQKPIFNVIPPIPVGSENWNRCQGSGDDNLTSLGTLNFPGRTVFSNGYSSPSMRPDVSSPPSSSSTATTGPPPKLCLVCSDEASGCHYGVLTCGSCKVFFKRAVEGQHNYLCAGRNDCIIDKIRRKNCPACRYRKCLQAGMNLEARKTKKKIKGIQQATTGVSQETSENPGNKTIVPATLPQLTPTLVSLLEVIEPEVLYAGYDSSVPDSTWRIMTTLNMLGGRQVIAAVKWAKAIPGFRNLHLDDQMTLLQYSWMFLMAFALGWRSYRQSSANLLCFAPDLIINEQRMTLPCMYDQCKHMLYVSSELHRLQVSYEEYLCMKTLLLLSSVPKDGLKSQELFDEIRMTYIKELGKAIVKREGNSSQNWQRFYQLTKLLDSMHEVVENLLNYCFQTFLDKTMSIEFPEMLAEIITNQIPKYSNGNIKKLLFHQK
Chain of Dual specificity protein kinase CLK4 (Homo sapiens) (Q9HAZ1 whole entry, looked up): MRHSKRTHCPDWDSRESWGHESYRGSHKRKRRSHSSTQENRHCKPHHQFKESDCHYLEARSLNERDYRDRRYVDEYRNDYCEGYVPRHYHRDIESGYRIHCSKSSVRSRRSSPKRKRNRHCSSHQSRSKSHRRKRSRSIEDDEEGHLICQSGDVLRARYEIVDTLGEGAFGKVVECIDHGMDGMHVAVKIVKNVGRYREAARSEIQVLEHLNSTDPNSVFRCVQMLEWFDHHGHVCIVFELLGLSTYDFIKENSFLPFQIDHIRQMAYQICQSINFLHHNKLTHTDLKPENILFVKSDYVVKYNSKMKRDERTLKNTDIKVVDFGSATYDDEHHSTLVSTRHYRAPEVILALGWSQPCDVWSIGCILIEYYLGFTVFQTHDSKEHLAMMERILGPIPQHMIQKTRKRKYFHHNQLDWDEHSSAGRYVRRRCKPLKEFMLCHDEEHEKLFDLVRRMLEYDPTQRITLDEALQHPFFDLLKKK
Chain of Ubiquitin carboxyl-terminal hydrolase 1 (Homo sapiens) (O94782 whole entry, looked up): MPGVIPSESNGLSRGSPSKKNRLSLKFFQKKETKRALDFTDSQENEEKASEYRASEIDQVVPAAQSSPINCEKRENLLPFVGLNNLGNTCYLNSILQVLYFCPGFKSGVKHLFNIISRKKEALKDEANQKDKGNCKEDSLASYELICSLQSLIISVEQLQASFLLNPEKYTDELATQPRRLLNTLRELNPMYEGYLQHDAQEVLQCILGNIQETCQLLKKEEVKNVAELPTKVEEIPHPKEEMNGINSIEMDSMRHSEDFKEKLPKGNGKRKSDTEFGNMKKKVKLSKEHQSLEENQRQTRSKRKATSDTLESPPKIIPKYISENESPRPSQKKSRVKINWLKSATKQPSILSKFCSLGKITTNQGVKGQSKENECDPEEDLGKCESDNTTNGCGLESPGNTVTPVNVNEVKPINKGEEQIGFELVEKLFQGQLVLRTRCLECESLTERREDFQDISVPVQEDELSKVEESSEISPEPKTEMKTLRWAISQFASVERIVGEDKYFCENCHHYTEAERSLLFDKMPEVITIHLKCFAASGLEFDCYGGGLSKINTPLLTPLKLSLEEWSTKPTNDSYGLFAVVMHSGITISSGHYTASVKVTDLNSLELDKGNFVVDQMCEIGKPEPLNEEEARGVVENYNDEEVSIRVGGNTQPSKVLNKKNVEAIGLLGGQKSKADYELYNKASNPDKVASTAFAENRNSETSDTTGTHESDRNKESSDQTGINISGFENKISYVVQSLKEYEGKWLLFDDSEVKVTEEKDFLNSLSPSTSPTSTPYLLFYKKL
Chain of Cytochrome P450 2C9 (Homo sapiens) (P11712 whole entry, looked up): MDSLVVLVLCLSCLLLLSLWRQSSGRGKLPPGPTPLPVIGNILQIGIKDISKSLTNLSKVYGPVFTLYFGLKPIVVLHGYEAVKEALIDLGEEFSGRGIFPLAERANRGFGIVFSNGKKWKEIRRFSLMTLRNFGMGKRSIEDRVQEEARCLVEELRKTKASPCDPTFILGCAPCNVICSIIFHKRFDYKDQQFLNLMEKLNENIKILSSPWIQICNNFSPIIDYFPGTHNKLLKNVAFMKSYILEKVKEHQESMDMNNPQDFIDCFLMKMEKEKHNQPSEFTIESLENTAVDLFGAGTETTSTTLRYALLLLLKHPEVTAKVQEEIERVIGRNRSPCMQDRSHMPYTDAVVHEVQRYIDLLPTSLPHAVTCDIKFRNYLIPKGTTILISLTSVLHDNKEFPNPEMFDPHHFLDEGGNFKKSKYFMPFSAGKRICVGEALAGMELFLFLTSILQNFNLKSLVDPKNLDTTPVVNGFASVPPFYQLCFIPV

For CN1CCN(c2ncc3nc(-c4cn(C)c5ccccc45)c(=O)n(Cc4cccs4)c3n2)CC1, the Potency [1] was > 11.4 µM, the activity change, negative = inhibition [2] was 3.65% and the Potency [3] was > 9.22 µM. For the same compound, the Potency [4] was > 46 µM, the Potency [5] was “inactive” and the Potency [6] was 2.51 µM (active). For the same compound, the Potency [7] was “inactive”, the Potency [8] was “inactive” and the Potency [9] was “inactive”. For the same compound, the Potency [10] was “inactive” and the outcome [11] was “inactive”.
For O=c1c(-c2ccccc2)nc2cnc(N3CCOCC3)nc2n1Cc1ccc(F)cc1, the Potency [1] was > 11.4 µM, the Potency [12] was 20 µM (active) and the Potency [3] was > 9.22 µM. The Potency [4] was > 46 µM, the Potency [13] was “inactive” and the Potency [7] was “inactive”. For the same compound, the Potency [8] was “inactive”, the Potency [9] was “inactive” and the Potency [10] was “inactive”. The outcome [11] was “inactive”.
With O=c1c(-c2ccc(F)cc2)nc2cnc(N3CCOCC3)nc2n1Cc1ccc(F)cc1 the Potency [1] was > 11.4 µM, the Potency [12] was 20 µM (active) and the activity, negative = inhibition [14] was 105% [activator] (active). For the same compound, the Potency [3] was > 9.22 µM, the Potency [4] was > 46 µM and the Potency [13] was “inactive”. The Potency [5] was “inactive”, the Potency [6] was 0.398 µM (active) and the Potency [7] was “inactive”. The Potency [8] was “inactive”, the Potency [9] was “inactive” and the Potency [10] was “inactive”. For the same compound, the outcome [11] was “inactive”.
For COc1ccccc1CCn1c(=O)c(-c2cn(C)c3ccccc23)nc2cncnc21, the Potency [1] was > 11.4 µM, the Potency [12] was 1.26 µM (active) and the activity change, negative = inhibition [2] was 19%. The Potency [3] was > 9.22 µM, the Potency [4] was > 46 µM and the Potency [5] was “inactive”. The Potency [15] was 0.316 µM (active), the Potency [16] was 2.51 µM (active) and the Potency [17] was “inactive”. For the same compound, the Potency [18] was 0.316 µM (active), the Potency [7] was “inactive” and the Potency [8] was “inactive”. For the same compound, the Potency [9] was “inactive”, the Potency [10] was “inactive” and the outcome [11] was “inactive”.
In the case of CNc1ncnc2ccc(-c3ccc4c(c3)OCO4)cc12, the Potency [1] is reported as > 11.4 µM, the activity change, negative = inhibition [2] is reported as 15.3% and the activity, negative = inhibition [14] is reported as 12.6%. For the same compound, the Potency [3] was > 46 µM, the Potency [4] was > 46 µM and the Potency [13] was “inactive”. For the same compound, the Potency [5] was “inactive”, the Potency [7] was 0.891 µM (active) and the Potency [8] was 0.631 µM (active). The Potency [9] was 0.355 µM (active), the Potency [10] was “inactive” and the outcome [11] was “inactive”.
For O=c1c(-c2ccc(Cl)cc2)nc2cnc(N3CCNCC3)nc2n1-c1ccccc1, the Potency [1] was > 11.4 µM, the activity change, negative = inhibition [2] was 153% [activator] (active) and the Potency [3] was > 9.22 µM. The Potency [4] was > 46 µM, the Potency [5] was “inactive” and the Potency [17] was “inactive”. For the same compound, the Potency [7] was “inactive”, the Potency [8] was “inactive” and the Potency [9] was “inactive”. The Potency [10] was “inactive” and the outcome [11] was “inactive”.
With c1nc(N2CCOCC2)c2cc(-c3ccoc3)ccc2n1 the Potency [1] was > 11.4 µM, the activity change, negative = inhibition [2] was 17.9% and the activity, negative = inhibition [14] was -19.4%. The Potency [3] was > 46 µM, the Potency [4] was > 46 µM and the Potency [13] was “inactive”. The Potency [7] was 0.224 µM (active), the Potency [8] was 0.631 µM (active) and the Potency [9] was 0.178 µM (active). The Potency [10] was “inactive” and the outcome [11] was “inactive”.
